Test results reported in PubChem BioAssay (NCATS).
Where “and” joins values, the source holds several entries; their conditions need not be identical. Equal values may be shown once. Results filed as inconclusive are left out. A call without a number means that no potency is given here. Unmarked numbers belong to inactive results. Calls of active or inactive are those of the source. Calls come from the whole dose curve; as a rule, active = well fitted curve in the direction sought with a large enough effect; inconclusive = small, poorly fitted or top-dose-only effect, or another doubt; inactive = no such curve, though single readings can be large; an effect the other way counts as inactive or inconclusive. Where a SMILES comes first, the peptide text is derived from it. [ ]: non-standard residue; d: D form.

Key:
[1] = Primary qHTS for inhibitors of nuclear receptor binding SET domain protein 2 (NSD2) in an isogenic RCH-ACV NSD2 p.E1099K mutant (9B) (AID 1645876)
[2] = Primary qHTS for inhibitors of nuclear receptor binding SET domain protein 2 (NSD2) in an RCH-ACV wild type WT cells (2C) (AID 1645877)
Note: nearly all actives have a fitted effect of over 70% in size.
Potency is the fitted concentration of half-maximal effect.

Compound: C[C@@H]1O[C@@H](O[C@H]2[C@H](OC(=O)[C@]34CCC(C)(C)C[C@H]3C3=CCC5[C@@]6(C)C[C@H](O)[C@H](O[C@@H]7O[C@H](CO)[C@@H](O[C@@H]8O[C@H](CO)[C@@H](O)[C@H](O)[C@H]8O)[C@H](O)[C@H]7O)[C@@](C)(CO)C6[C@H](O)C[C@@]5(C)[C@]3(C)C[C@H]4O)OC[C@H](O)[C@@H]2O)[C@H](O)[C@H](O)[C@H]1O[C@@H]1OC[C@@H](O)[C@H](O[C@@H]2OC[C@](O)(CO)[C@H]2O)[C@H]1O (some centres undefined)
- activity change, negative = viability loss [1]: -3.67% [at 9.23 µM]
- activity change, negative = cell killing [2]: 2.2% [at 9.23 µM]

Compound: COc1ccc(C(OC2OC(CO)C(O)C(O)C2O)C(C)O)cc1 (centres undefined)
- Potency [1]: inactive
- Potency [2]: inactive

Compound: COc1ccc(/C=C/C(=O)O[C@@H]2[C@@H](OC(C)=O)[C@@H](OC(C)=O)[C@H](O[C@H]3[C@@H]4C=CO[C@@H](O[C@@H]5O[C@H](CO)[C@@H](O)[C@H](O)[C@H]5O)[C@@H]4[C@@]4(CO)O[C@@H]34)O[C@H]2C)cc1O
- Potency [1]: inactive
- Potency [2]: inactive

Compound: CC(C)(O)C1=CCC23COC(C2)C(O)(C(=O)O)CCC13 (centres undefined)
- Potency [1]: inactive
- Potency [2]: inactive

Compound: O=C(O)C[C@H]1CCC(=O)[C@@H]1C/C=C\CCOC1OC(CO)C(O)C(O)C1O (some centres undefined)
- Potency [1]: inactive
- Potency [2]: inactive

Compound: COC(=O)c1cc(CN2CCN(C(=N)N)CC2)cc(C(=O)N2CCN(C(=O)c3ccc(C(=N)N)cc3)CC2)c1
- Potency [1]: inactive
- Potency [2]: inactive

Compound: NC(=O)c1cccc(-c2cc(O)cc(OC(=O)NC3CCCCC3)c2)c1
- Potency [1]: inactive
- Potency [2]: inactive

Compound: CC1=C2C(=O)O[C@@H](c3ccoc3)[C@]2(C)CCC1
- Potency [1]: inactive
- Potency [2]: inactive

Compound: COc1ccc(/C=C/C(=O)O[C@@H]2[C@@H](O)[C@H](C)O[C@@H](OC3C4C=COC(O[C@@H]5O[C@H](CO)[C@@H](O)[C@H](O)[C@H]5O)C4C4(CO)OC34)[C@@H]2O)cc1OC (some centres undefined)
- Potency [1]: inactive
- Potency [2]: inactive

Compound: CN(NC(=O)CC(=O)NN(C)C(=S)c1ccccc1)C(=S)c1ccccc1
- Potency [1]: 40.9 nM (active) and 8.3 nM (active)
- Potency [2]: 40.9 nM (active) and 9.3 nM (active)

Compound: CC1(C)NC2N(C1=O)c1ccccc1C2(O)CC(C(=O)O)n1cnc2ccccc2c1=O (centres undefined)
- Potency [1]: inactive
- Potency [2]: inactive

Compound: O=C(O[C@H]1[C@@H]2C=CO[C@@H](O[C@@H]3O[C@H](CO)[C@@H](O)[C@H](O)[C@H]3O)[C@@H]2[C@@]2(CO)O[C@@H]12)c1ccc(O)cc1
- Potency [1]: inactive
- Potency [2]: inactive

Compound: CC1[C@@H](O)[C@@H](O)C2[C@]3(C)C(C[C@H]4OC(=O)[C@H](O)[C@]1(O)[C@@]24C)C(C)(O)C[C@H](O)[C@H]3O (some centres undefined)
- Potency [1]: inactive
- Potency [2]: inactive

Compound: CCC(NC(=O)CC(NC(=O)C(CO)NC(=O)C(CC)NC(=O)c1ccc[nH]1)c1ccccc1)C(=O)O (centres undefined)
- Potency [1]: inactive
- Potency [2]: inactive

Compound: COc1cc(C(C)=O)ccc1O[C@@H]1O[C@H](CO[C@@H]2O[C@@H](C)[C@H](O)[C@@H](O)[C@H]2O)[C@@H](O)[C@H](O)[C@H]1O
- Potency [1]: inactive
- Potency [2]: inactive

Compound: N#Cc1ccnc(N2C(=O)CC[C@H]2C(=O)N(c2cncc(F)c2)[C@H](C(=O)NC2CC(F)(F)C2)c2ccccc2Cl)c1
- Potency [1]: inactive
- Potency [2]: inactive

Compound: C/C=C/C=C/C(CC(=O)O)Nc1ccc(C=O)cc1 (centres undefined)
- Potency [1]: inactive
- Potency [2]: inactive

Compound: CC/C=C/CC1=C(CCCCCCCC(=O)O)CCC1=O
- Potency [1]: inactive
- Potency [2]: inactive

Compound: O=C(NN1CCCCC1)c1nn(-c2ccc(Cl)cc2Cl)c(-c2ccc(C#Cc3ccc(C(F)(F)F)cc3)s2)c1CNS(=O)(=O)N1CCCC1
- Potency [1]: inactive
- Potency [2]: inactive

Compound: CC(=O)N[C@H](Cc1ccc(O)cc1)C(=O)N[C@H](CCCN=C(N)N)C(=O)N[C@H](Cc1ccccc1)C(N)=O (Ac-[dY]-[dR]-[dF]-NH2)
- Potency [1]: inactive
- Potency [2]: inactive

Compound: C=C(C)[C@@H](C)[C@H]1O[C@]23C[C@]4(CO2)C(CCC2[C@@]5(C)CC[C@H](O[C@@H]6OC[C@H](O)[C@H](O[C@@H]7O[C@H](CO)[C@@H](O)[C@H](O)[C@H]7O)[C@H]6O[C@@H]6O[C@@H](CO)[C@H](O)[C@H]6O)C(C)(C)C5CC[C@]24C)C3[C@@](C)(O)[C@@H]1OC(C)=O (some centres undefined)
- outcome [1]: inactive [at 9.23 µM]
- outcome [2]: inactive [at 9.23 µM]

Compound: O=C(O[C@H]1[C@@H]2C[C@@H]3OC[C@@](O)([C@H]2[C@H](O[C@@H]2O[C@H](CO)[C@@H](O)[C@H](O)[C@H]2O)O3)[C@@H]1O)c1ccccc1
- Potency [1]: inactive
- Potency [2]: inactive
